The values that follow come from PubChem BioAssay AID1671190 (National Center for Advancing Translational Sciences (NCATS), 2021).

Each structure is given as a SMILES string. Screen size: about 580,000 compounds; about 6,100 (1.1%) were called active. Roughly 15% stayed inconclusive and do not appear here. The sample holds actives, similar compounds and a random draw of the others, so the mix is not that of the screen. A number with no mark means an inactive call. Calls come from the whole dose curve; as a rule, active = well fitted inhibition curve with a large enough effect; inconclusive = small, poorly fitted or top-dose-only effect, or another doubt; inactive = no such curve, though single readings can be large or run the other way.
% is set by controls: 0 for no effect and ±100 for the full control effect; potency is the fitted concentration of half-maximal effect.

Sequence of Polyunsaturated fatty acid lipoxygenase ALOX12 (Homo sapiens) (P18054 whole entry, looked up): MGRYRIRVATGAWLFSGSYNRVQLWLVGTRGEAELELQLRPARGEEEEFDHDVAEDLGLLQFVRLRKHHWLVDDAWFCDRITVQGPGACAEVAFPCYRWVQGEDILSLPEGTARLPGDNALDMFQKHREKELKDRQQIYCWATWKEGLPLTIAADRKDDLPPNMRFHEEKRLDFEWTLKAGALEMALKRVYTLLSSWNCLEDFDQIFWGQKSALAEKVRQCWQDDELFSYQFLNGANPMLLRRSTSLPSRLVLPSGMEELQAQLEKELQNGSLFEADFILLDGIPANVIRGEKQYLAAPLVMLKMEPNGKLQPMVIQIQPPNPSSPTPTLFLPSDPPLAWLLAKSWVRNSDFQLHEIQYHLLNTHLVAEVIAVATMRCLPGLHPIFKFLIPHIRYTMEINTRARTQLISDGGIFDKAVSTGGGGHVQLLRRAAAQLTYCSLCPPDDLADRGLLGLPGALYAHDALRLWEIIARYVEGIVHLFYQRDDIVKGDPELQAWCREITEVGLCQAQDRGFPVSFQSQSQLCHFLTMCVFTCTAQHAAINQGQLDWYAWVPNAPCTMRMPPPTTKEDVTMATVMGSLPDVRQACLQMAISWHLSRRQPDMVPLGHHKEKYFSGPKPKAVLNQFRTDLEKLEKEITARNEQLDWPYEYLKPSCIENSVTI

This assay concerns the target Polyunsaturated fatty acid lipoxygenase ALOX12 (Homo sapiens) (UniProt P18054). The assay is described as follows: Primary qHTS assay for inhibitors of human arachidonate 12S-lipoxygenase (ALOX12): Round 2. Conditions: purified 12hLO, xylenol orange hydroperoxide absorbance; series mostly up to 108 µM; activity change, negative = inhibition: at the top concentration. In short, it runs like this: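 Purified human 12hLO at 150 nM in 25 mM Hepes, 0.01% Triton X-100, pH 7.0, preincubated 15 min at room temperature with compound. Reaction started with 40 uM arachidonic acid, 30 min at room temperature. Hydroperoxide measured by Fe-xylenol orange, 573/405 nm absorbance ratio.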
Background: qHTS replaces the single test concentration by a dilution series.
Turning to `Cc1ccc(-n2nnnc2SCc2ncc(-c3ccccc3)o2)cc1`, the “activity change, negative = inhibition” value is 40.5%.

In the case of `COC(=O)CNC(=O)c1cc2sccc2n1Cc1ccccc1`, the “activity change, negative = inhibition” value is 24.8%.

As to `CO[C@@H]1COCC[C@H]1NC(=O)CCCc1nc(-c2ccccc2C)no1`, the “activity change, negative = inhibition” value is 25%.

Turning to `CCOC(=O)CN1C(=O)C(O)(CC(=O)c2cccnc2)c2ccccc21` (configuration not stated), the “activity change, negative = inhibition” value was -4.87%.

For the molecule `CCOC(=O)c1c(NC(=O)c2c(-c3ccccc3)noc2C)sc2c1CCC2`, the “activity change, negative = inhibition” value was -13.9%.

Take `Cc1onc(-c2ccccc2)c1C(=O)NNC(=S)NC(=O)c1ccc(F)cc1`: the Potency is 39.8 µM (active).

As to `C=CCOc1cccc(C2C(C(=O)c3ccc(C)o3)=C(O)C(=O)N2CCN2CCOCC2)c1` (configuration not stated), the “activity change, negative = inhibition” value is -21.9%.

As to `COc1ccc(C(=O)c2sc(Nc3cccc(F)c3)nc2N)cc1`, the “activity change, negative = inhibition” value is 3.41%.

With `Cc1c(Cl)cccc1NC(=O)COC(=O)c1nn(C)c(=O)c2ccccc12`, the “activity change, negative = inhibition” value is -5.86%.

`CCC(CO)Oc1cc(NC(=O)c2ccc(Cl)cc2)c2ncn(C(C)C)c2c1` (configuration not stated): the Potency is 3.16 µM (active).

On to `COc1ccc(/C(O)=C2\C(=O)C(=O)N(Cc3ccco3)C2c2ccc(OC)cc2OC)cc1` (configuration not stated), for which the Potency was 14.1 µM (active).

In the case of `O=C(CN1CCN(S(=O)(=O)c2cccc(Cl)c2)CC1)N1CCCCC1`, the “activity change, negative = inhibition” value is 0%.

Regarding `COCC(=O)N1CCC(c2nc(C3CCOCC3)n[nH]2)CC1`, the “activity change, negative = inhibition” value is 31.6%.

With `C=CCOc1cccc(C2NC(=O)c3ccccc3O2)c1` (configuration not stated), the “activity change, negative = inhibition” value is -12.1%.

On to `NC(=O)[C@@H](Cc1ccccc1)NC(=O)C1=C[C@@H](NS(=O)(=O)c2cccc(C(F)(F)F)c2)[C@@H](O)[C@H](O)C1`, for which the “activity change, negative = inhibition” value was 15.5%.

In the case of `C/C(=N\NC(=O)NC1CCCCC1)c1ccc(OC(F)F)cc1OC(F)F`, the “activity change, negative = inhibition” value is -8.19%.

With `Cc1ccc(C(=O)N/C(=C\c2ccco2)C(=O)N2CCSCC2)cc1C`, the “activity change, negative = inhibition” value was 14.6%.

Consider `CN(CC(=O)Nc1ccc2c(c1)OC1(CCCCC1)O2)Cc1cccs1`, for which the “activity change, negative = inhibition” value was -3.18%.

`Cc1cc(C)c2oc(C(=O)Nc3ccc(S(=O)(=O)N4CCCCCC4)cc3)cc(=O)c2c1`: the “activity change, negative = inhibition” value was -22.2%.

As to `O=C(c1ccc2c(c1)OCO2)N1CCC2(CC1)NC(=O)N(c1ccccc1)N2`, the Potency was 5.01 µM (active).

Take `O=C(OCc1nc2ccccc2o1)c1ccc2ccccc2c1`: the “activity change, negative = inhibition” value is 9.47%.

On to `Cc1ccc(-c2nnc(SCc3ncc(-c4ccccc4)o3)o2)cc1`, for which the “activity change, negative = inhibition” value is 6.49%.

Regarding `CN1CCC(CNC(=O)CCc2c[nH]c3ccccc23)CC1`, the “activity change, negative = inhibition” value is -2.07%.

With `CCOC(=O)CSc1ncn(-c2nc(NC(C)(C)C)nc(N(C)C)n2)n1`, the “activity change, negative = inhibition” value was -57.7%.

On to `O=C(/C=C(O)/C=C/c1ccc(O)cc1)/C=C/c1ccc(O)cc1`, for which the Potency was 28.2 µM (active).

For `CN(Cc1ccccc1)C(=O)C[C@@H]1CCNC[C@@H]1Cc1cc(-c2ccc(C(C)(C)C)cc2)on1`, the Potency is 25.1 µM (active).

Consider `CC(C)C(=O)N(Cc1ccc2cc[nH]c2c1)C1CC1`, for which the “activity change, negative = inhibition” value was -4.24%.

For the molecule `Cc1nonc1OCCNC1CCC2(CCNCC2)CC1`, the “activity change, negative = inhibition” value was -26.4%.

Consider `CC(C)c1ccc(C2/C(=C(\O)c3ccc4c(c3)OCCO4)C(=O)C(=O)N2c2nccs2)cc1` (configuration not stated), for which the Potency was 0.794 µM (active).

In the case of `COc1ccc(CC/C(C)=N/O)cc1`, the “activity change, negative = inhibition” value was -14.3%.

With `C/C(=N/NC(=O)c1ccc(Br)o1)c1ccc(C)o1`, the “activity change, negative = inhibition” value was 1.51%.

Consider `COC(=O)C1CCCCN1S(=O)(=O)c1cc(Cl)ccc1Cl` (configuration not stated), for which the “activity change, negative = inhibition” value was 8.51%.

As for `CCn1c(SCC(=O)Nc2sc(C)c(C)c2C#N)nnc1C1CC1`, the “activity change, negative = inhibition” value is -2.97%.

In the case of `O=C(Cc1ccc(Cl)cc1)NN=C1CCC(c2ccccc2)CC1` (configuration not stated), the “activity change, negative = inhibition” value was 5.98%.

On to `O=C(Cc1csc(-c2ccccc2Cl)n1)Nc1nccs1`, for which the “activity change, negative = inhibition” value is 5.87%.

In the case of `Cc1cc(C(C)(C)C)ccc1OC(=O)c1ccc(C#N)cc1`, the “activity change, negative = inhibition” value is 4.57%.

Turning to `O=C1NS(=O)(=O)c2ccccc21`, the Potency was 12.6 µM (active).

Take `O=C(c1ccco1)N1CCC2(CC1)CC(N(Cc1ccccc1)C1CC1)CCO2` (configuration not stated): the “activity change, negative = inhibition” value is 18.9%.

`NS(=O)(=O)c1ccc(CCNc2ncnc3c2cnn3-c2ccccc2Cl)cc1`: the “activity change, negative = inhibition” value was 34.2%.

`CCCC1CCC(c2ccc(-c3ccc4c(n3)CCC(CCC)C4)cc2)CC1` (configuration not stated): the “activity change, negative = inhibition” value was -17.4%.

For the molecule `CCCn1nnc(NC(=O)c2cc3ccccc3cc2OC)n1`, the “activity change, negative = inhibition” value is -6.59%.

`COC(=O)C1=C(C)N(Cc2ccc(F)cc2)C(=S)NC1c1cccc(Cl)c1` (configuration not stated): the Potency was 39.8 µM (active).

With `C=CCn1c(N2CCC(C(N)=O)CC2)nc2c1c(=O)[nH]c(=O)n2C`, the “activity change, negative = inhibition” value is 43%.

As to `O=C1CC(c2ccc(C(F)(F)F)cc2)c2sc(C(=O)O)c(-c3ccccc3)c2N1` (configuration not stated), the “activity change, negative = inhibition” value was -20.3%.

As to `Cc1cc(C)c2sc(NC(=O)c3ccc(S(=O)(=O)N4CCCC4)cc3)nc2c1`, the “activity change, negative = inhibition” value was -24.1%.

Consider `COC(=O)c1c(CN2CCC(C(N)=O)CC2)nc2ccccc2c1C`, for which the “activity change, negative = inhibition” value was -1.28%.

Take `O=C(CN1CCN(C(=O)CCCc2c[nH]c3ccccc23)CC1)NC1CC1`: the “activity change, negative = inhibition” value is -28.7%.

As to `CC(=O)NC(C(=O)NC(C)c1cccc(Cl)c1)C(C)C` (configuration not stated), the “activity change, negative = inhibition” value is -0.302%.

As to `CC(=O)C1=C(O)C(=O)N(c2ccc(Br)cc2)C1c1ccc([N+](=O)[O-])cc1` (configuration not stated), the Potency was 31.6 µM (active).

`CC(O)CNCCOc1cccc(Oc2ccccc2)c1` (configuration not stated): the “activity change, negative = inhibition” value is -17.6%.

Turning to `CC(C)NC(=O)NC(=O)Cn1cnc2c1c(=O)n(C)c(=O)n2C`, the “activity change, negative = inhibition” value was -5.18%.

On to `CCn1c(SCC(=O)NC2CC2)nnc1-c1ccncc1`, for which the “activity change, negative = inhibition” value was 0%.
